Test results reported in PubChem BioAssay (NCI).
The panel holds about 79,000 compounds, 15% with a hit somewhere; the sample as a whole holds those more often. Active and inactive are the calls of the source. Rule as the data show it: active = growth inhibition above about 70%; inactive = the rest.

Tests used:
[1] = NCI Yeast Anticancer Drug Screen. Data for the rad52 strain (AID 147);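 also: 0% = growth of vehicle-treated control cultures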; conditions: S. cerevisiae rad52 mutant growth inhibition, stronger effect = higher value
Summary of the method: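 Growth of repair-deficient yeast cells was compared between compound-treated and vehicle-treated cultures to give percent inhibition.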

[2] = NCI Yeast Anticancer Drug Screen. Data for the wt1 strain (AID 149);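 also: 0% = growth of vehicle-treated wt1 cultures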; conditions: S. cerevisiae wt1 strain (SPY 50644) growth inhibition, stronger effect = higher value
Summary of the method: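 The wt1 strain was treated with compounds, and growth was compared with vehicle-treated cultures to give inhibition.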

[3] = NCI Yeast Anticancer Drug Screen. Data for the rad50EPP+ strain (AID 151);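 also: 0% = growth of vehicle-treated control cultures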; conditions: S. cerevisiae rad50 mutant strain, stronger effect = higher value
Summary of the method: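 Measured: growth inhibition of rad50EPP+ yeast. Reference: vehicle-treated controls. Screen uses strains with defined genetic alterations in DNA damage repair or cell cycle control.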

[4] = NCI Yeast Anticancer Drug Screen. Data for the mgt1 strain (AID 153); conditions: S. cerevisiae mgt1 mutant growth inhibition, stronger effect = higher value
Summary of the method: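 Compounds were applied to mgt1 mutant yeast, and growth was then compared against vehicle-treated control cultures to give percent inhibition.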

[5] = NCI Yeast Anticancer Drug Screen. Data for the rad50 strain (AID 155);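 also: 0% = growth of vehicle-only cultures of the same strain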; conditions: S. cerevisiae rad50 strain growth inhibition, stronger effect = higher value
Summary of the method: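 Cells are treated with compound, grown, and their growth is then scored against vehicle-only cultures of the same repair-deficient yeast strain.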

[6] = NCI Yeast Anticancer Drug Screen. Data for the mec2-1 strain (AID 157); conditions: S. cerevisiae mec2-1 strain, stronger effect = higher value
Summary of the method: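 Compounds were applied to mec2-1 yeast cells. Their growth was then compared with that of vehicle-treated cultures to give growth inhibition.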

[7] = NCI Yeast Anticancer Drug Screen. Data for the rad14 strain (AID 159);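 also: 0% = growth of vehicle-treated control cultures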; conditions: S. cerevisiae rad14 strain growth inhibition, stronger effect = higher value
Summary of the method: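 Readout: yeast growth inhibition, referenced to vehicle-only cultures. Strain bears a defined alteration in DNA damage repair.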

[8] = NCI Yeast Anticancer Drug Screen. Data for the sgs1 mgt1 strain (AID 161);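 also: 0% = growth of cultures given vehicle only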; conditions: S. cerevisiae sgs1 mgt1 strain, stronger effect = higher value
Summary of the method: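 Compounds are added to genetically altered yeast, and growth is compared with cultures given vehicle alone to give percent inhibition.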

[9] = NCI Yeast Anticancer Drug Screen. Data for the CLN2oe strain (AID 163);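 also: 0% = growth of vehicle-only control cultures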; conditions: S. cerevisiae CLN2oe strain, stronger effect = higher value
Summary of the method: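 Cells of an engineered yeast line with disturbed cell-cycle regulation are treated with compound. Inhibition of growth is then calculated relative to the vehicle-treated reference.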

[10] = NCI Yeast Anticancer Drug Screen. Data for the cln2 rad14 strain (AID 165);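 also: 0% = growth equal to vehicle treated cultures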; conditions: S. cerevisiae cln2 rad14 strain, stronger effect = higher value
Summary of the method: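 Strain: cln2 rad14 yeast, altered in cell cycle control and DNA damage repair. Read-out: growth inhibition vs vehicle.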

[11] = NCI Yeast Anticancer Drug Screen. Data for the bub3 strain (AID 167); conditions: S. cerevisiae bub3 mutant strain, stronger effect = higher value
Summary of the method: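 Part of a panel of yeast mutants defective in DNA damage repair or cell cycle regulation. Each strain is grown with compound, and inhibition is calculated relative to solvent-treated cultures.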

[12] = NCI Yeast Anticancer Drug Screen. Data for the wt2 strain (AID 169);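 also: 0% = growth of vehicle-treated yeast cultures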; conditions: S. cerevisiae wt2 strain growth inhibition, stronger effect = higher value
Summary of the method: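 Growth of compound-treated yeast is measured and expressed as inhibition relative to vehicle-only controls.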

[13] = NCI Yeast Anticancer Drug Screen. Data for the mlh1 strain (AID 171);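 also: 0% = growth of vehicle-treated control cultures of the same strain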; conditions: S. cerevisiae mlh1 strain growth inhibition, stronger effect = higher value
Summary of the method: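 Test agents were incubated with yeast bearing a defined DNA damage repair or cell cycle control alteration; values are growth inhibition normalised to vehicle-treated cultures.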

[14] = NCI Yeast Anticancer Drug Screen. Data for the sgs1 strain (AID 173);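 also: 0% = growth of vehicle-only control cultures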; conditions: S. cerevisiae sgs1 mutant, stronger effect = higher value
Summary of the method: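 Strain with an altered DNA repair or cell cycle pathway exposed to compound. Growth then measured. Value = inhibition versus vehicle control.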

[15] = NCI Yeast Anticancer Drug Screen. Data for the mlh1 rad18 strain (AID 175); conditions: S. cerevisiae mlh1 rad18 strain growth inhibition, stronger effect = higher value
Summary of the method: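 A repair-deficient yeast strain is exposed to test compound, and growth is scored relative to vehicle-treated controls.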

[16] = NCI Yeast Anticancer Drug Screen. Data for the rad18 strain (AID 177); conditions: S. cerevisiae rad18 mutant growth inhibition, stronger effect = higher value
Summary of the method: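 DNA-repair-defective yeast; compound treatment; growth inhibition scored against vehicle.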

[17] = at 5.0 µM (retest, dose inferred, filed as 0.5)
[18] = at 50.0 µM (retest, dose inferred, filed as 5.0)

Measured: growth inhibition

Oc1ccc(O)c(Cc2ccccc2)c1
inactive: [1]; at 1.2 µM 21% | [1]; at 3.7 µM 48% | [2]; at 1.2 µM 6% | [2]; at 3.7 µM 14% | [2]; at 11.0 µM 29% | [2]; at 33.0 µM 50% | [3]; at 1.2 µM 56% | [4]; at 1.2 µM 4% | [4]; at 3.7 µM 13% | [4]; at 11.0 µM 37% | [5]; at 1.2 µM 37% | [6]; at 1.2 µM 6% | [6]; at 3.7 µM 30% | [6]; [17] -9% | [6]; [18] 68% | [7]; at 1.2 µM 17% | [7]; at 3.7 µM 34% | [8]; [17] -20% | [8]; [18] 68% | [9]; at 1.2 µM 3% | [9]; at 3.7 µM 28% | [9]; at 11.0 µM 40% | [10]; [17] -25% | [10]; [18] 47% | [11]; at 1.2 µM 8% | [11]; at 3.7 µM 25% | [11]; [17] -26% | [11]; at 11.0 µM 63% | [12]; at 1.2 µM -2% | [12]; at 3.7 µM 1% | [12]; at 11.0 µM 23% | [12]; at 33.0 µM 58% | [13]; at 1.2 µM 9% | [13]; at 3.7 µM 22% | [13]; at 11.0 µM 47% | [14]; at 1.2 µM 16% | [14]; at 3.7 µM 45% | [15]; [17] 36% | [16]; at 1.2 µM 27% | [16]; at 3.7 µM 52%
active: [1]; at 11.0 µM 89% | [1]; at 33.0 µM 97% | [1]; at 100.0 µM 99% | [2]; at 100.0 µM 93% | [3]; at 3.7 µM 88% | [3]; at 11.0 µM 95% | [3]; at 33.0 µM 98% | [3]; at 100.0 µM 99% | [4]; at 33.0 µM 78% | [4]; at 100.0 µM 99% | [5]; at 3.7 µM 87% | [5]; [17] 77% | [5]; at 11.0 µM 97% | [5]; at 33.0 µM 99% | [5]; [18] 97% | [5]; at 50.0 µM 79.3% | [5]; at 100.0 µM 99% | [6]; at 11.0 µM 75% | [6]; at 33.0 µM 100% | [6]; at 50.0 µM 84.3% | [6]; at 100.0 µM 100% | [7]; at 11.0 µM 73% | [7]; at 33.0 µM 98% | [7]; at 100.0 µM 99% | [8]; at 50.0 µM 92.5% | [9]; at 33.0 µM 72% | [9]; at 100.0 µM 98% | [10]; at 50.0 µM 97.4% | [11]; at 33.0 µM 97% | [11]; [18] 88% | [11]; at 50.0 µM 98.3% | [11]; at 100.0 µM 99% | [12]; at 100.0 µM 87% | [13]; at 33.0 µM 89% | [13]; at 100.0 µM 98% | [14]; at 11.0 µM 94% | [14]; at 33.0 µM 99% | [14]; at 100.0 µM 99% | [15]; [18] 95% | [15]; at 50.0 µM 98% | [16]; at 11.0 µM 87% | [16]; at 33.0 µM 97% | [16]; at 100.0 µM 99%

O=C1NC(SSC2=NNC3(C(=O)N2)c2ccccc2-c2ccccc23)=NNC12c1ccccc1-c1ccccc12
inactive: [1]; at 1.2 µM 2% | [1]; at 3.7 µM -1% | [1]; at 11.0 µM 1% | [1]; at 33.0 µM 8% | [1]; at 100.0 µM 33% | [2]; at 1.2 µM 0% | [2]; at 3.7 µM 0% | [2]; at 11.0 µM 0% | [2]; at 33.0 µM 1% | [2]; at 100.0 µM 5% | [3]; at 1.2 µM 8% | [3]; at 3.7 µM 9% | [3]; at 11.0 µM 20% | [3]; at 33.0 µM 43% | [3]; at 100.0 µM 63% | [4]; at 1.2 µM 1% | [4]; at 3.7 µM 0% | [4]; at 11.0 µM 0% | [4]; at 33.0 µM -10% | [4]; at 100.0 µM 7% | [5]; at 1.2 µM -1% | [5]; at 3.7 µM 7% | [5]; [17] -4% | [5]; at 11.0 µM -13% | [5]; at 33.0 µM 18% | [5]; [18] 53% | [5]; at 100.0 µM 37% | [6]; at 1.2 µM 1% | [6]; at 3.7 µM 2% | [6]; [17] -11% | [6]; at 11.0 µM 3% | [6]; at 33.0 µM 7% | [6]; [18] 10% | [6]; at 100.0 µM 13% | [7]; at 1.2 µM -1% | [7]; at 3.7 µM -4% | [7]; at 11.0 µM -1% | [7]; at 33.0 µM 2% | [7]; at 100.0 µM 8% | [8]; [17] -7% | [8]; [18] -23% | [9]; at 1.2 µM 4% | [9]; at 3.7 µM 1% | [9]; at 11.0 µM 1% | [9]; at 33.0 µM 5% | [9]; at 100.0 µM 2% | [10]; [17] 0% | [10]; [18] -14% | [10]; at 50.0 µM 51.8% | [11]; at 1.2 µM 4% | [11]; at 3.7 µM 6% | [11]; [17] 10% | [11]; at 11.0 µM 7% | [11]; at 33.0 µM 12% | [11]; [18] 25% | [11]; at 100.0 µM 12% | [12]; at 1.2 µM -1% | [12]; at 3.7 µM -3% | [12]; at 11.0 µM -3% | [12]; at 33.0 µM 0% | [12]; at 100.0 µM 5% | [13]; at 1.2 µM 3% | [13]; at 3.7 µM 1% | [13]; at 11.0 µM 2% | [13]; at 33.0 µM 8% | [13]; at 100.0 µM 17% | [14]; at 1.2 µM -4% | [14]; at 3.7 µM -1% | [14]; at 11.0 µM -6% | [14]; at 33.0 µM 1% | [14]; at 100.0 µM 11% | [15]; [17] -11% | [15]; [18] -7% | [16]; at 1.2 µM 0% | [16]; at 3.7 µM 3% | [16]; at 11.0 µM 5% | [16]; at 33.0 µM 5% | [16]; at 100.0 µM 9%
active: [5]; at 50.0 µM 96.2% | [6]; at 50.0 µM 80% | [8]; at 50.0 µM 80.5% | [11]; at 50.0 µM 86.5% | [15]; at 50.0 µM 96.2%
